In the supplement of paper PMC6522484:
Where a name gives a salt, the structure may show the parent alone. ± gives the standard deviation of the averaged measurements.

system: SW480; assay: TCF/Wnt firefly luciferase reporter signal relative to plate median (fraction of plate median); higher = higher Wnt reporter signal; conditions: 10 µM; treatment time 24 h; reporter: 7TFP
Method in brief: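 Values are the mean of two independent replicates of luminescence normalised to the plate median with webcellHTS2, using the additive method without log transformation. They come from colorectal cancer cell lines stably transduced with lentiviral TCF/Wnt firefly luciferase reporters (7TFP or TCF4/Wnt), seeded in 384-well plates. After 24 h the cells got kinase inhibitor library compounds at a final 10 µM for 24 h, and parallel plates were read for firefly luciferase or CellTiterGlo on a Tecan F500.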

Row | Compound | TCF/Wnt firefly luciferase reporter signal
1 | S=C(NCc1ccc2c(c1)OCO2)N1CCN(c2ncnc3c2oc2ccccc23)CC1 [Amuvatinib (MP-470)] | 0.953 ± 0.12
2 | Cn1cnc(N)c2ncnc1-2 [3-Methyladenine] | 0.733 ± 0.24
3 | Clc1ccc(Nc2nnc(Cc3ccncc3)c3ccccc23)cc1 [Vatalanib dihydrochloride (PTK787)] | 0.957 ± 0.089
4 | O=c1cc(-c2cccc3c2Sc2ccccc2S3)oc(N2CCOCC2)c1 | 1.18 ± 0.13
5 | CN1CCN(CCOc2cc(OC3CCOCC3)c3c(Nc4c(Cl)ccc5c4OCO5)ncnc3c2)CC1 [Saracatinib (AZD0530)] | 0.613 ± 0.32
6 | CNC(=O)Nc1ccc(-c2nc(N3CC4CCC(C3)O4)c3cnn(C4CCC5(CC4)OCCO5)c3n2)cc1 | 0.876 ± 0.1
7 | CO[C@H]1C[C@@H]2CC[C@@H](C)[C@@](O)(O2)C(=O)C(=O)N2CCCC[C@H]2C(=O)O[C@H]([C@H](C)C[C@@H]2CC[C@@H](OCCO)[C@H](OC)C2)CC(=O)[C@H](C)/C=C(\C)[C@@H](O)[C@@H](OC)C(=O)[C@H](C)C[C@H](C)/C=C/C=C/C=C/1C [Everolimus (RAD001)] | 1.42 ± 0.057
8 | N#C/C(=C\c1ccc(O)c(O)c1)C(=O)NCc1ccccc1 | 0.834 ± 0.016
9 | Cc1cc(CN2CCN(c3c(Br)cnc4nc(-c5ccc(N6CCN(C)CC6)cc5)[nH]c34)CC2)no1 | 1.34 ± 0.4
10 | COc1cc2ncnc(Nc3cccc(Cl)c3)c2cc1OC [AG-1478 (Tyrphostin AG-1478)] | 0.962 ± 0.054
11 | Cc1c(NC(=O)OC[C@@H]2COCCN2)cn2ncnc(Nc3ccc4c(cnn4Cc4cccc(F)c4)c3)c12 | 1.3 ± 0.078
12 | CCCS(=O)(=O)Nc1ccc(F)c(C(=O)c2c[nH]c3ncc(-c4ccc(Cl)cc4)cc23)c1F [Vemurafenib (PLX4032)] | 0.866 ± 0.11
13 | COc1ccc(-c2cc3c(C)nc(N)nc3n([C@H]3CC[C@H](OCCO)CC3)c2=O)cn1 | 0.725 ± 0.043
